A selection: hits, their analogues and other compounds. The true share with any hit is near 4.7%.
PABP1 MLLE inh – blocks PAM2 peptide binding to the PABP1 MLLE domain; P11940; 360,000 compounds, 0.36% hits; GST-MLLE / FITC-PAM2 fluorescence polarization; AID 588489; inhibition, % at 20 µM; in the data active means inhibition above about 35%, passing the limit was not always enough;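 further: plate controls were DMSO wells with GST-MLLE for no effect and wells lacking GST-MLLE protein for full effect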
Target sequence (P11940 whole entry, looked up, the tested form may be a part): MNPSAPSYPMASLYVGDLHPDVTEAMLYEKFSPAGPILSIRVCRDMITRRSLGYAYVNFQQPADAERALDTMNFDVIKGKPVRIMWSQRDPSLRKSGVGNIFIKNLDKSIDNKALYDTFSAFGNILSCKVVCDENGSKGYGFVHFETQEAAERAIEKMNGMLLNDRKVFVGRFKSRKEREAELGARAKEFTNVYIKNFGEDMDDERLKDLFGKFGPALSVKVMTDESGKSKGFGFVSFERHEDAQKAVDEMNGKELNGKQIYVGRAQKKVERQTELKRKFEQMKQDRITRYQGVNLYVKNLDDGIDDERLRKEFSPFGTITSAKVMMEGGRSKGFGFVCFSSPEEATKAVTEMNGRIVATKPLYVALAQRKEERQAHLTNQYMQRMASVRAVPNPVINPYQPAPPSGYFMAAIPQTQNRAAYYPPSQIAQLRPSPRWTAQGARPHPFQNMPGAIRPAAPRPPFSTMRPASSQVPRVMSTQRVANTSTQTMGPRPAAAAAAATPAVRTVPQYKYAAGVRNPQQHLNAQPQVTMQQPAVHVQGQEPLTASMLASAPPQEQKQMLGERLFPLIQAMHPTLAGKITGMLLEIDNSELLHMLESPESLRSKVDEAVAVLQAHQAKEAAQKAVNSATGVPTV
eIF4H FP inh – inhibitors of RNA binding by human eIF4H; Q15056; eIF4H fluorescence polarization binding assay; inhibition, % at 35 µM; 290,000 compounds, 0.94% hits; AID 2012;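 further: calls also rest on retests at 20 µM and on dose response follow-up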
PABP FP inh – PABP-poly(A) binding inhibition. P11940. PABP-poly(A) RNA binding, fluorescence polarization. inhibition, % at 35 µM. 290,000 compounds, 1% hits;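 further: calls also rest on retests at 20 µM and on dose response follow-up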
UBC9 SUMO inh – SUMOylation inhibition | HTRF SUMOylation assay, SAE1/SAE2 + UBC9, in vitro | inhibition, % at 35 µM | 290,000 compounds, 0.36% hits; in the data active means inhibition above about 50%, passing the limit was not always enough; inconclusive means no clear call, values can overlap the other calls
ALR inh – inhibitors of human sulfhydryl oxidase ALR; purified ALR, DTT oxidation, H2O2 HRP-luminol luminescence; 290,000 compounds, 3.8% hits; inhibition, % (test concentration not listed); P55789;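 active means mean replicate inhibition above about 79%, with every replicate also reaching it, limit read from the data; inconclusive means only one of the two criteria met; inactive means mean below limit and not every replicate reaching it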
Efflux pump mplx – inhibitors of Candida antifungal efflux pumps expressed in yeast; S. cerevisiae Candida pump triplex, Nile Red efflux; inhibition, % at 10 µM; 330,000 compounds, 0.44% hits; AID 485275;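 active means plate passing quality check with inhibition over a set limit, or well fluorescence over plate mean plus 4 SD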;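 further: Nile Red retained in pooled yeast measured as flow cytometry median fluorescence; 0% = buffer negative control and 100% = Enniatin B positive control; higher means more Nile Red kept so more efflux inhibition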
Starred values were filed as active, the others as inactive; ? = inconclusive; · = no result given. Unless noted, how the calls were made is not given here.

SMILES	PABP1 MLLE inh	eIF4H FP inh	PABP FP inh	UBC9 SUMO inh	ALR inh	Efflux pump mplx
O=C(NC(=S)Nc1nc2c(s1)CCCC2)c1ccccc1	22	2	-6	23	·	0
O=C(CN(Cc1ccccc1)S(=O)(=O)c1ccc(S(=O)(=O)N2CCOCC2)cc1)Nc1ccccc1	-4	4	2	-6	1	0
Cc1ccnc(SC2CC(=O)N(c3ccc([N+](=O)[O-])cc3)C2=O)n1 (configuration not stated)	39*	-6	2	2	16	0
CCOc1cc(CNc2ccc3[nH]c(=O)[nH]c3c2)ccc1OCC(=O)NC(C)(C)C	7	19	30	22	91*	0
Cc1cc2cc(CNC(=O)c3cc4ccccc4o3)ccc2n1C	·	21	37	-29	-9	1
CN(C)c1ccc(/C=N/NC(=O)c2cccc(N3CCCC3=O)c2)cc1	8	-6	-3	21	87*	0
O=C(N/N=C/c1c[nH]c2ccccc12)c1ccc(O)c(O)c1	-5	-11	-2	0	99*	0
COc1ccc(N2CCN(CC(O)COc3ccc(F)cc3)CC2)cc1 (configuration not stated)	6	-6	-8	5	99*	0
COc1ccc(Br)cc1C1NC(=O)c2c(sc3c2CCN(C)C3)N1 (configuration not stated)	-33	100*	64*	18	·	·
CCOC(=O)CC(=O)CSc1nc(-c2ccc3c(c2)OCO3)cc(C(F)(F)F)c1C#N	5	?	82*	-12	-4	0
CCN(CC)C(=O)[C@H]1CC(CC(=O)NC(C)(C)C)C(=O)N2CCc3c([nH]c4ccccc34)[C@]12C (some centres not stated)	2	·	·	·	1	0
CCOC(=O)C(Cc1ccccc1)C(=O)Nc1ccc(N(CC)CC)cc1 (configuration not stated)	-9	-8	4	-4	99*	0
Cc1ccc([N+](=O)[O-])cc1NC(=S)NC(=O)c1cccnc1	41*	-5	-9	13	-3	0
Cc1cc(C(=O)OCC(=O)NC2CCCCC2C)c2ccccc2n1 (configuration not stated)	3	·	·	·	-26	0
O=C1CSC(c2cccc([N+](=O)[O-])c2)N1c1ccccc1F (configuration not stated)	3	-5	34	12	-10	0
CC(C)Cc1nc2ccc(N)cc2[nH]1	-21	-1	13	25	100*	0
CCOc1ccc(S(=O)(=O)N2CCN(C(=O)c3cc(C4CC4)nn3-c3ccccc3)CC2)cc1	-5	·	·	·	·	·
CCN(CC(=O)Nc1ccc(NC(C)=O)cc1)C(=O)CSCC(=O)Nc1ccc(C)cc1	-20	·	·	·	62	0
Cc1nc2cc3sc(C)nc3cc2s1	-18	-4	-19	11	-36	0
O=C(c1cccc2ccccc12)N1CCN=C1SCc1ccc([N+](=O)[O-])cc1	27	-7	0	20	98*	0
COCCN=c1scc(-c2cccs2)n1/N=C/c1ccc(O)c(O)c1O	-1	47	-6	1	99*	0
C(#Cc1ccccc1)CN1CCCCC1	3	-7	-9	9	-3	0
Cc1cc2cc(CNC(=O)c3ccc4c(c3)OCO4)ccc2n1C	56*	61*	64*	-12	-1	0
Cn1c(=O)oc2cc(S(=O)(=O)NCc3ccc(F)cc3)ccc21	-5	28	-8	5	-3	0
Cc1cccc(OCC(=O)Nc2ccc(S(=O)(=O)Nc3ccccn3)cc2)c1	-7	0	-8	11	-4	0
SMILES	PABP1 MLLE inh	eIF4H FP inh	PABP FP inh	UBC9 SUMO inh	ALR inh	Efflux pump mplx
O=C(N/N=C/c1sc(N2CCOCC2)nc1-c1ccccc1)c1ccccc1Cl	-5	-8	-18	-11	-3	0
CCCCC(CCC(=O)O)(C(=O)OCC)c1csc(Nc2ccc(OCC)cc2)n1 (configuration not stated)	9	1	-9	-8	72	0
CC1(OC(=O)CCc2ccccc2)C(=O)C=C2C=C(c3ccc(C#N)cc3)N(C(CO)CO)C=C2C1=O (configuration not stated)	25	45	26	15	·	0
CC(/C=C1\SC(=S)N(NC(=O)c2ccccc2C)C1=O)=C\c1ccccc1	-10	7	-10	9	2	1
O=C(O)c1ccn(CSc2cc(Cl)ccc2Cl)n1	30	·	·	·	0	0
COc1cccc(NC(=S)N(CCCN2CCN(C)CC2)Cc2ccco2)c1	-23	-4	-4	-6	3	0
CCN1CCN(c2cc(C)c3cc(NC(=O)CCC(=O)N4CCN(c5ccccc5)CC4)ccc3n2)CC1	-7	-2	8	-2	91*	0
COc1ccc(CCC(=O)N2CCN(S(=O)(=O)c3cccs3)CC2)cc1	-1	·	·	·	·	·
COc1cc(C)ccc1S(=O)(=O)NC(=O)C1(C)CCN1C(=O)c1ccc(C(F)(F)F)nc1C (configuration not stated)	-17	·	·	·	·	·
Oc1ccc(Br)cc1-c1ccn[nH]1	-1	-3	-13	5	15	0
O=C(O)C(CCc1ccccc1)(Cc1ccccc1)C(=O)O	-5	·	·	·	·	·
COc1cc(C(=O)Nc2ccc(N(C)C)cc2)c([N+](=O)[O-])cc1OC	-13	2	-5	-8	89*	0
Cc1c(C(=O)N2CCCCC2)c(S(=O)(=O)NCc2ccc(N(C)C)cc2)c(C)n1C	0	6	7	6	98*	0
COc1cc(CNc2cc(C)ccc2C)cc(OC)c1OC	7	5	-10	4	99*	0
CCCN(C(=O)C(=O)Nc1ccc2nc3n(c(=O)c2c1)CCCCC3)c1ccc(OCC)cc1	1	3	-2	8	-4	0
CCSc1sccc1C1C(C#N)=C(N)N(c2cccnc2)C2=C1C(=O)CCC2 (configuration not stated)	45*	14	18	2	-4	0
CC(=O)/C(=N\Nc1cccc(Cl)c1)Sc1cccc2cccnc12	11	-8	?	6	-3	1
COc1ccc(-n2nnnc2S(=O)(=O)CC(=O)N2CCCCC2)cc1	23	-11	0	13	98*	0
CCCN1C(=O)c2ccc(C(=O)Nc3ccccc3C(=O)O)cc2C1=O	-6	6	6	3	97*	0
COc1cc(C)c2c(c1OC)C(=O)CC2	12	·	·	·	·	·
O=C(CN1C(=O)NC2(CCc3ccccc32)C1=O)c1ccc(F)cc1 (configuration not stated)	0	·	·	·	-5	0
CC(C)CCSc1nnc(N)s1	18	-3	-5	28	0	0
CC(=O)Nc1ccc(SCC(=O)N(CCC#N)c2cc(C)cc(C)c2)cc1	29	-9	-11	12	98*	0
CCCS(=O)(=O)NC(=O)C1(C)CCN(C(=O)Cc2ccc(OC)cc2)C1 (configuration not stated)	6	·	·	·	·	·
O=C(Nc1ccc(Nc2ccccc2)cc1)N1CCOCC1	13	-8	5	-2	99*	0
CC(C)CCN1C(Nc2ccccc2)=NC[C@@H]1C	5	-9	7	9	-5	0
